The list is not random: actives were taken first. Their share in the collection is about 12%.
NS1 function inh = blocks influenza NS1 protein function | Potency, µM (series often up to 46.1 µM), without a hit: at the top dose activity, positive = more growth | 0.4% of 270,000 active | AID 2326; note: potency is the fitted concentration of half-maximal effect; actives are rising curves; nearly all actives have a fitted effect of over 50% in size
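Read-out: OD600 growth recovery of NS1-expressing budding yeast. Cells grown overnight at 30C in -URA glucose medium, washed, resuspended and diluted 1:100 in 2% galactose assay medium, pH 6.0. Same strain lacking NS1 served as positive control.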
CHX counter = affects cycloheximide protein synthesis inhibition readout, counter-screen | cell reporter, cycloheximide protein synthesis inhibition counterscreen | max response, % | 12% of 300,000 active; in the data active = max response mostly above about 13%, no sharp cut-off; inactive = mostly below about 14%; note: read at 38.3 µM for the half of the compounds with a filed dose; 0% is about no effect
Shiga toxin inh = blocks Shiga toxin action in Vero cells. Vero cells, Shiga toxin protein synthesis inhibition reporter. inhibition, % at 38.7 µM. 9.2% of 290,000 active. AID 2315; in the data active = inhibition mostly above about 28%, no sharp cut-off; inactive = mostly below about 43%; note: 0% is about no effect
SARS PLP yeast = blocks SARS-CoV papain-like protease in a yeast assay | 0.19% of 330,000 active | S. cerevisiae expressing SARS-CoV PLpro, growth rescue | Potency, µM (doses to about 32.9 µM), for inactives: at the highest dose activity, positive = growth rescue, usual class: activators | AID 485353; note: potency is the fitted concentration of half-maximal effect; 0% is about no effect; nearly all actives have a fitted effect of over 55% in size
The depositor's hits bear a star. Unless noted, calls come from the whole dose curve.

What do the screens show for `O=C(NCCc1ccc(Cl)cc1)c1ccc2c(c1)OCCO2`?
NS1 function inh: 0%; CHX counter: 42*; SARS PLP yeast: 1%

Results for COC(=O)[C@@H]1C[C@H]1[C@@H](NC(=O)c1ccccc1)c1ccccc1 ?
NS1 function inh: -18%; CHX counter: -3; Shiga toxin inh: -6; SARS PLP yeast: -4%

Results for CC(C)C(NC(=O)c1ccc(C(C)(C)C)cc1)C(=O)N1CCC(C(N)=O)CC1 (configuration not stated) ?
SARS PLP yeast: -2%

Results for CCCC(=O)NC(=S)Nc1ccccc1F ?
NS1 function inh: -30%; CHX counter: 15*; Shiga toxin inh: 74; SARS PLP yeast: 20%

What do the screens show for `C=C(C)CSc1nnc(-c2ccccc2)n1N`?
NS1 function inh: -7%; CHX counter: 24*; Shiga toxin inh: 75*

Results for CCOC(=O)CC(=O)CSc1nc2ccc(OC)cc2cc1C ?
NS1 function inh: 5%; CHX counter: 21*; Shiga toxin inh: 51*; SARS PLP yeast: -1%

What do the screens show for `O=C(c1cccc(Cl)c1)N1CCC(N2CCC(C(=O)N3CCCC3)CC2)CC1`?
NS1 function inh: -9%; CHX counter: 21*; Shiga toxin inh: -1; SARS PLP yeast: 24%

What do the screens show for `O=C(COC(=O)CCc1ccccc1)Nc1ccccc1OC(F)F`?
NS1 function inh: -7%; CHX counter: -2; Shiga toxin inh: -6; SARS PLP yeast: -2%

Results for O=C(CN1CCN(S(=O)(=O)c2ccc(Br)cc2)CC1)Nc1ccccc1F ?
NS1 function inh: -39%; CHX counter: -1; Shiga toxin inh: -11; SARS PLP yeast: -2%

What do the screens show for `Cc1ccc(-c2ccc(=O)[nH]n2)cc1`?
NS1 function inh: 2%; CHX counter: -1; Shiga toxin inh: -3; SARS PLP yeast: -31%

What do the screens show for `CCN1C(=O)/C(=C/C=C2/SCCN2C)SC1=S`?
NS1 function inh: -4%; CHX counter: 59*; Shiga toxin inh: 78*; SARS PLP yeast: 0%

What do the screens show for `O=C(CCN1CCOCC1)NNC(=O)Nc1cccc(Cl)c1`?
NS1 function inh: 8%; CHX counter: -2; Shiga toxin inh: -13; SARS PLP yeast: -8%

What do the screens show for `COc1ccc(C(=O)c2c[nH]c(C(=O)N=CN(C)C)c2)cc1`?
CHX counter: 20*; Shiga toxin inh: 42*; SARS PLP yeast: 1%

How did Cc1ccnc(NC(=O)Cn2c(=O)oc3ccccc32)c1 do in these assays?
NS1 function inh: 13%; CHX counter: 20*; Shiga toxin inh: 60*; SARS PLP yeast: 2%

Results for COc1ccccc1OCCNC(=O)CN(c1cccc(C)c1)S(=O)(=O)c1ccccc1 ?
NS1 function inh: -20%; CHX counter: -2; Shiga toxin inh: -6; SARS PLP yeast: 6%

How did COc1ccc(N=C2SC(CC(=O)Nc3ccccc3F)C(=O)N2Cc2ccco2)cc1 (configuration not stated) do in these assays?
NS1 function inh: -7%; CHX counter: 21*; Shiga toxin inh: 20; SARS PLP yeast: 1%

Results for Cc1cccc(-c2nsc(SCC(=O)Nc3nccs3)n2)c1 ?
NS1 function inh: -8%; CHX counter: 14; Shiga toxin inh: 14; SARS PLP yeast: -1%

How did Cc1ccc(NC(=O)Nc2ccon2)cc1Cl do in these assays?
NS1 function inh: -35%; CHX counter: 28*; Shiga toxin inh: 50*; SARS PLP yeast: -11%

Results for O=C(NNc1c(Cl)cncc1Cl)c1cccs1 ?
NS1 function inh: 0%; CHX counter: -1; Shiga toxin inh: -12; SARS PLP yeast: 0%

Results for O=C(NCc1ccccc1)C(c1ccncc1)N(C(=O)c1ccccn1)c1ccccc1 (configuration not stated) ?
NS1 function inh: 1%; CHX counter: 25*; Shiga toxin inh: 60*; SARS PLP yeast: 2%

Results for N#C/C(=C\c1ccc(OCc2ccc(Cl)cc2)cc1)C(=O)Nc1cccc(C(=O)O)c1 ?
NS1 function inh: -40%; CHX counter: 18*; Shiga toxin inh: 34*; SARS PLP yeast: -8%

How did CCn1c(O)c(N=Nc2ccc3ccccc3n2)c2ccccc21 do in these assays?
NS1 function inh: -5%; CHX counter: 39*; Shiga toxin inh: 81*; SARS PLP yeast: 0%

What do the screens show for `OC(c1ccccc1)c1nc2ccccc2[nH]1` (configuration not stated)?
NS1 function inh: 14%; CHX counter: -1; SARS PLP yeast: 3%

What do the screens show for `COc1ccc(N=Nc2cc(C)ccc2O)cc1`?
NS1 function inh: 3%; CHX counter: 48*; Shiga toxin inh: 82*; SARS PLP yeast: 0%

Results for O=C(NC1CCN(S(=O)(=O)c2ccccc2C(F)(F)F)CC1)c1ccco1 ?
NS1 function inh: 5%; CHX counter: -1; Shiga toxin inh: 5; SARS PLP yeast: 1%

Results for O=C(/C=C/c1cccc(F)c1)OCC(=O)N1CCCC1 ?
SARS PLP yeast: 27%

How did Cc1cc(C(=O)NCC(c2cccs2)N2CCOCC2)ccc1[N+](=O)[O-] (configuration not stated) do in these assays?
NS1 function inh: 1%; CHX counter: 1; Shiga toxin inh: -6; SARS PLP yeast: 8%

Results for O=C(C1=C[C@@H](c2ccc(C(F)(F)F)cc2)C[C@@H](OCc2ccc(CO)cc2)O1)N1CCN(Cc2ccccc2)CC1 ?
NS1 function inh: -5%; CHX counter: -2; Shiga toxin inh: 3; SARS PLP yeast: -2%

Results for NS(=O)(=O)c1ccc(NC(=O)c2ccc3c(c2)CCCC3)cc1 ?
NS1 function inh: 9%; CHX counter: 48*; Shiga toxin inh: 45; SARS PLP yeast: -4%

How did CC(=O)Nc1ccc(C(=O)NC2CCSc3ccccc32)cc1 (configuration not stated) do in these assays?
NS1 function inh: -5%; CHX counter: 14*; Shiga toxin inh: 13; SARS PLP yeast: 11%

How did Cc1cccc(NC(=O)CCS(=O)(=O)c2ccc3c(c2)NC(=O)CS3)n1 do in these assays?
NS1 function inh: 5%; CHX counter: -5; Shiga toxin inh: -3; SARS PLP yeast: -3%
